An excerpt weighted towards active compounds, which were near 7.5% of everything screened.
Vaccinia mCherry – vaccinia inhibition (mCherry reporter). Vaccinia virus mCherry reporter infection, fluorescence. Potency, µM (titrated, usually from 36.5 µM), usual class: inhibitors. 310,000 compounds, 0.63% hits; calls by dose curve; tested in A549 cells; further: nearly all actives have a fitted effect of over 35% in size
FMDV inh – foot and mouth disease virus antiviral activity. FMDV antiviral cell-based qHTS. Potency, µM (doses to about 57.9 µM), usual class: inhibitors. 410,000 compounds, 1.2% hits. AID 1159524; calls by dose curve; tested in HEK293T cells; further: read-out not given here; nearly all actives have a fitted effect of over 45% in size
HCV inhibitor – HCV inhibition. Huh7.5.1 HCVcc-Cre infection, luciferase reporter, 44 h. Potency, µM (highest dose often 41.8 µM), hits mostly inhibitors. 340,000 compounds, 3.4% hits. AID 651820
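After 44 h co-culture of compound, cells and HCVcc-Cre (~0.5 moi), substrate is added for 15 min at room temperature and luciferase measured over 15 sec. Cells were seeded at 1,000/well and pre-cultured 4 h.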
Vaccinia Venus – inhibitors of vaccinia virus (Venus reporter) | Vaccinia virus Venus reporter expression, fluorescence | Potency, µM (titrated, usually from 36.5 µM), actives largely listed as inhibitors | 330,000 compounds, 0.46% hits; calls by dose curve; tested in A549 cells; further: nearly all actives have a fitted effect of over 30% in size
Giardia FBPA inh – blocks Giardia fructose-bisphosphate aldolase activity; A8B2U2; purified Giardia FBPA; Potency, µM (highest dose often 59.6 µM), most hits filed as inhibitors; 290,000 compounds, 0.71% hits; AID 2451; further: nearly all actives have a fitted effect of over 55% in size
Target sequence (A8B2U2 whole entry, looked up): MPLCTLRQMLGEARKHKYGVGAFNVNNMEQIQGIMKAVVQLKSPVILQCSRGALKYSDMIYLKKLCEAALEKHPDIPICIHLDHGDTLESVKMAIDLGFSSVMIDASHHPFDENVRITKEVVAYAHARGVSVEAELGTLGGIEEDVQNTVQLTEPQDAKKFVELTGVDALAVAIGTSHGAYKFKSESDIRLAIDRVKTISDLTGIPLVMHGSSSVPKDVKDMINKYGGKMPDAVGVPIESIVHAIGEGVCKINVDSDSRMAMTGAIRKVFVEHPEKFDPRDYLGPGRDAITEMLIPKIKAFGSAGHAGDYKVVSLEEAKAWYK
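40 nM FBPA preincubated 10 min at RT with compound (up to 57.5 uM final), then substrate plus GAPDH/TPI/NAD/arsenate coupling and diaphorase/resazurin added. Fluorescence read after 20 min at RT, 525/598 nm.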
HCMV inh – inhibitors of human cytomegalovirus. 410,000 compounds, 4.5% hits. activity change, negative = inhibition, % at 57.5 µM. HFF cells, HCMV-luciferase reporter, 72 h; stronger effect = lower value; in the data active means activity change below about -60%; inconclusive means no clear call, values can overlap the other calls; inactive means above about -39%
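Two compound doses tested in HFFs infected with HCMV-luciferase, MOI 1 PFU/cell, 72 h at 37C. Lysate luminescence read with OneGlo; data normalized against buffer-only and 10uM Salinomycin inhibitor controls.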
Of the large screens only hits and unclear results are named; the others gave an inactive call. Unless noted, the call rests on the fitted dose curve; in most records, active means well fitted curve in the direction sought with a large enough effect; inconclusive means small, poorly fitted or top-dose-only effect, or another doubt; inactive means no such curve, though single readings can be large; an effect the other way counts as inactive or inconclusive.

Cc1ccc(S(=O)(=O)NN2C(=O)/C(=C\c3ccc(Cl)cc3)SC2=S)cc1	none (no result: Giardia FBPA inh)
CCOC(=O)[C@]12Cc3cc(C)ccc3[C@H]1N(Cc1ccccc1)C(=O)c1cc(F)c(F)cc12	FMDV inh 11µM, HCMV inh -109 (no result: HCV inhibitor, Giardia FBPA inh)
Cc1cc(C)cc(-n2c(C)nc3cc(C(=O)NCc4ccccc4Cl)ccc32)c1	none (no result: HCV inhibitor, Giardia FBPA inh)
Cc1ccc(S(=O)(=O)Cc2ccc(C(=O)N3CCCCCC3)o2)cc1	HCMV inh -62.9
CNC(=O)CSc1nc2c(c(=O)n(C)c(=O)n2C)n1Cc1ccc(C)cc1	HCV inhibitor 0.631µM (no result: FMDV inh)
COc1cc(C2Nc3ccc4ncccc4c3C3=C2C(=O)CC(C)(C)C3)cc(OC)c1O (stereo not given)	HCMV inh -83 (no result: Vaccinia mCherry, Vaccinia Venus)
COC(=O)C(Nc1ccccc1Cl)(c1cc(C)c(O)c(C)c1)C(F)(F)F (stereo not given)	HCV inhibitor 14µM, Vaccinia Venus inconclusive, HCMV inh -78 (no result: Vaccinia mCherry)
CCN(CC)CCCNC(=O)c1cc(-c2ccccc2)c(N2CCCCC2)s1	FMDV inh inconclusive, HCV inhibitor 6.31µM
Cc1ccc2c(c1)C1CC(C)(O2)N(c2cccc(C(=O)N3CCN(c4ccccn4)CC3)c2)C(=O)N1 (stereo not given)	HCMV inh inconclusive (no result: Giardia FBPA inh)
Fc1ccccc1/C=C/c1ccc2ccccc2n1	FMDV inh 10µM
O=C(NC1CCCC1)C(c1ccccn1)N(C(=O)c1csnn1)c1ccccc1Cl (stereo not given)	HCMV inh -65.9
Cn1c(O)c(N=NC(=O)c2cc(-c3cccs3)nc3ccccc23)c2ccccc21	HCV inhibitor inconclusive
Cc1cc(C)c2cc(CN(CCCN(C)C)C(=S)NCc3ccccc3)c(=O)[nH]c2c1	HCV inhibitor 10µM
Cc1ccc(NC(=S)N(CCCN2CCOCC2)Cc2ccco2)cc1Cl	none
O=C(Nc1ccccc1)N1CCCC2(CCNCC2)C1	none (no result: Vaccinia mCherry, HCV inhibitor, Vaccinia Venus, HCMV inh)
NC(N)=NCc1cccc(I)c1	FMDV inh inconclusive, HCV inhibitor 7.1µM, HCMV inh -66
CN1CCc2c(OCC(=O)N3N=C(c4cccs4)CC3c3ccc(F)cc3)cccc2C1=O (stereo not given)	FMDV inh inconclusive, HCMV inh -88.6
CC#CCN(Cc1ccco1)C(=O)C1CCC(=O)N(CCc2cccc(F)c2)C1 (stereo not given)	HCMV inh inconclusive (no result: HCV inhibitor, Giardia FBPA inh)
Cc1ccccc1NC(=O)c1nn(C)c2c1CS(=O)(=O)c1ccccc1-2	HCMV inh inconclusive (no result: Vaccinia mCherry, Vaccinia Venus, Giardia FBPA inh)
CC(=O)O/N=C/c1c(N2CCOCC2)n(C)c2ccccc12	HCV inhibitor inconclusive, HCMV inh -93 (no result: Vaccinia mCherry, Vaccinia Venus)
O=S(=O)(c1ccc2ccccc2c1)N1CCC(c2nc(-c3ccncc3)no2)CC1	FMDV inh inconclusive, HCV inhibitor 8.9µM, HCMV inh -73
CSCC[C@H](NC(=O)Cc1c(C)c2cc3c4c(oc3cc2oc1=O)CCCC4)C(=O)O	none (no result: Vaccinia mCherry, Vaccinia Venus)
Cn1c(CNC(=O)CCNC(=O)c2cccc(Br)c2)cc(=O)n(C)c1=O	none (no result: Vaccinia mCherry, Vaccinia Venus, Giardia FBPA inh)
CCOC(=O)c1c(NC(=O)CS(=O)(=O)c2cn(CC)c3ccccc23)sc2c1CCCC2	HCV inhibitor inconclusive
O=C(OCCN1CCOCC1)c1cccc(F)c1	none
COc1ccc(C(=O)NC(=C(Cl)Cl)S(=O)(=O)c2ccc(C)cc2)cc1	none (no result: Vaccinia mCherry, Vaccinia Venus, Giardia FBPA inh)
COc1cc(OC)c2c(-c3cccc(/C=C/c4ccc(F)cc4)c3)cc(=O)oc2c1	none
COc1ccc(Cl)cc1NC(=O)CSC1=NN2CCCC(=O)N=C2S1	Vaccinia mCherry inconclusive, FMDV inh inconclusive, HCV inhibitor inconclusive, HCMV inh -71
Cc1ccc2c(c1)cc1c(=O)n(Cc3ccc(Cl)cc3)nc(C)n12	none (no result: HCV inhibitor, Giardia FBPA inh)
CCN1CCN(c2ccc(S(=O)(=O)N3CCOCC3)cc2NC(=O)C(C)Oc2cccc(Cl)c2)CC1 (stereo not given)	HCV inhibitor inconclusive (no result: Giardia FBPA inh)
Cc1ccccc1-n1c(SCC(=O)Nc2ccccc2)nc2nc3c(cc2c1=O)CCCC3	HCV inhibitor inconclusive, HCMV inh -79.7

Screens as filed in PubChem.
